Inconclusive results are not listed. Calls of active or inactive are those of the source. Calls come from the whole dose curve; as a rule, active = well fitted inhibition curve with a large enough effect; inconclusive = small, poorly fitted or top-dose-only effect; inactive = flat fitted curve, though single readings scatter.
Potency is the fitted concentration of half-maximal effect.

For the first test, the system named is PC15. The experiment in a line: qHTS profiling for inhibitors of Plasmodium falciparum proliferation (AID 504749).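 For activity, negative = inhibition: 0% = DMSO vehicle and full inhibition = artemisinin control.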 Note: nearly all actives have a fitted effect of over 60% in size. The settings on record: P. falciparum in erythrocytes, SYBR Green DNA, 72 h; series mostly up to 28.7 µM; activity, negative = inhibition: at the top concentration. The essentials:
(§1)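 Quantitative HTS: compounds pinned into medium, infected erythrocytes added (0.3% parasitemia, 2.5% hematocrit), 72 h culture at 37 C under 5% CO2. Saponin/Triton lysis with SYBR Green I, overnight RT, then fluorescence read.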
(In general: qHTS replaces the single test concentration by a dilution series.)
On to `CO/N=C(/C(=O)N[C@@H]1C(=O)N2C(C(=O)O)=CCS[C@H]12)c1csc(N)n1`, for which the “activity, negative = inhibition” value is 8.87% (inactive).

Take `Cc1cc(CC(C)CC(C)(C)C)n(O)c(=O)c1` (centres undefined): the Potency is 5.01 µM (active).

With `CC1CCC(C(C)C)C(OC(=O)c2ccccc2O)C1` (centres undefined), the “activity, negative = inhibition” value is 9.2% (inactive).

In the case of `CC(C)(CO)C(O)C(=O)NCCCC(=O)O` (centres undefined), the “activity, negative = inhibition” value was -4.85% (inactive).

On to `CCC(=O)O[C@@H](OP(=O)(CCCCc1ccccc1)CC(=O)N1C[C@H](C2CCCCC2)C[C@H]1C(=O)O)C(C)C` (some centres undefined), for which the “activity, negative = inhibition” value was -0.975% (inactive).

Turning to `CC(=O)O[C@@]12CO[C@@H]1C[C@H](O)[C@@]1(C)C(=O)[C@H](O)C3=C(C)[C@@H](OC(=O)C(O)[C@@H](NC(=O)OC(C)(C)C)c4ccccc4)C[C@@](O)([C@@H](OC(=O)c4ccccc4)[C@H]21)C3(C)C` (some centres undefined), the Potency is 5.62 µM (active).

With `CC1(C)S[C@@H]2[C@H](NC(=O)COc3ccccc3)C(=O)N2[C@H]1C(=O)O`, the “activity, negative = inhibition” value is 1.63% (inactive).

In the case of `CCN1/C(=C/C=C/C=C/c2sc3ccccc3[n+]2CC)Sc2ccccc21`, the Potency is 4.47 µM (active).

As for `O=NCc1ccc([N+](=O)[O-])o1`, the “activity, negative = inhibition” value is -28.1% (inactive).

For the next test, the system named is PC26. Described as above. The settings on record: P. falciparum in erythrocytes, SYBR Green DNA, 72 h; series mostly up to 28.7 µM; activity, negative = inhibition: at the top concentration. The essentials: as §1
In the case of `CO/N=C(/C(=O)N[C@@H]1C(=O)N2C(C(=O)O)=CCS[C@H]12)c1csc(N)n1`, the “activity, negative = inhibition” value was 0.897% (inactive).

Take `Cc1cc(CC(C)CC(C)(C)C)n(O)c(=O)c1` (centres undefined): the Potency is 3.79 µM (active).

In the case of `CC1CCC(C(C)C)C(OC(=O)c2ccccc2O)C1` (centres undefined), the “activity, negative = inhibition” value was -1.6% (inactive).

On to `CCC(=O)O[C@@H](OP(=O)(CCCCc1ccccc1)CC(=O)N1C[C@H](C2CCCCC2)C[C@H]1C(=O)O)C(C)C` (some centres undefined), for which the “activity, negative = inhibition” value was 0.394% (inactive).

With `CC(=O)O[C@@]12CO[C@@H]1C[C@H](O)[C@@]1(C)C(=O)[C@H](O)C3=C(C)[C@@H](OC(=O)C(O)[C@@H](NC(=O)OC(C)(C)C)c4ccccc4)C[C@@](O)([C@@H](OC(=O)c4ccccc4)[C@H]21)C3(C)C` (some centres undefined), the Potency was 0.0379 µM (active).

Regarding `CC1(C)S[C@@H]2[C@H](NC(=O)COc3ccccc3)C(=O)N2[C@H]1C(=O)O`, the “activity, negative = inhibition” value was -1.44% (inactive).

Regarding `Nc1nc(Cl)nc2c1ncn2C1CC(O)C(CO)O1` (centres undefined), the “activity, negative = inhibition” value was -1.58% (inactive).

In a further test the test system is PC49. The test is described as above. The settings on record: P. falciparum in erythrocytes, SYBR Green DNA, 72 h; series mostly up to 28.7 µM; activity, negative = inhibition: at the top concentration. The method in brief:
as §1
Take `CO/N=C(/C(=O)N[C@@H]1C(=O)N2C(C(=O)O)=CCS[C@H]12)c1csc(N)n1`: the “activity, negative = inhibition” value is 1.27% (inactive).

Regarding `CC1CCC(C(C)C)C(OC(=O)c2ccccc2O)C1` (centres undefined), the “activity, negative = inhibition” value was 12.1% (inactive).

For `CC(C)(CO)C(O)C(=O)NCCCC(=O)O` (centres undefined), the “activity, negative = inhibition” value is -27.8% (inactive).

`CO[C@@H]1[C@@H](OC2OC(C)C(OC3CC(C)(O)C(OC(=O)CC(C)C)C(C)O3)C(N(C)C)C2O)[C@@H](CC=O)C[C@@H](C)C(=O)/C=C\C2O[C@H]2C[C@@H](C)OC(=O)C[C@H]1OC(C)=O` (some centres undefined): the “activity, negative = inhibition” value was -19.1% (inactive).

With `CCC(=O)O[C@@H](OP(=O)(CCCCc1ccccc1)CC(=O)N1C[C@H](C2CCCCC2)C[C@H]1C(=O)O)C(C)C` (some centres undefined), the “activity, negative = inhibition” value is -12.7% (inactive).

Consider `CC1(C)S[C@@H]2[C@H](NC(=O)COc3ccccc3)C(=O)N2[C@H]1C(=O)O`, for which the “activity, negative = inhibition” value was 8.91% (inactive).

For `CCN1/C(=C/C=C/C=C/c2sc3ccccc3[n+]2CC)Sc2ccccc21`, the Potency was 5.62 µM (active).

Take `O=NCc1ccc([N+](=O)[O-])o1`: the “activity, negative = inhibition” value was -3.46% (inactive).

Source of the values: PubChem BioAssay (NCATS).
